Compounds without any hit were thinned out: in the full panel of roughly 83,000, 20% have a hit.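 How to read the values: 0–100, growth inhibition (40 = 60% inhibited); 0, no net growth; -100 to 0, cell death (-40 = 40% of starting cells died; -100 = all dead).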 A number with no mark means an inactive call. The source made the active and inactive calls. How the source made its calls: active means growth percent below 10; inactive means the rest.

Some test systems named below: T-47D breast; BT-549 breast; MDA-MB-435 melanoma; SW-620 colon; MCF7 breast; HCT-116 colon; HCC-2998 colon; KM12 colon.
Common to all, as to experiment: NCI-60 one-dose screen, 48 h (100 = growth as untreated, 0 = no growth, -100 = all killed)
What all share (settings): 10 µM unless noted

As to `COc1ccc2[nH]cc(/C=N/Nc3ccnc4cc(Cl)ccc34)c2c1`, the growth with T-47D breast is -53.6% (active); with BT-549 breast, -91.8% (active); in the assay on MDA-MB-435 melanoma, -90.8% (active); in the assay on SW-620 colon it was -71.8% (active); in the assay on MCF7 breast, -69.1% (active); with HCT-116 colon it was -50.5% (active). The growth in the assay on HCC-2998 colon is -89.4% (active); in the assay with KM12 colon it was -78% (active).
As for `C=C(C)[C@@H]1CC[C@]2(COP(=O)(OCC)OCC)CC[C@]3(C)[C@H](CC[C@@H]4[C@@]5(C)CC[C@H](OP(=O)(OCC)OCC)C(C)(C)[C@@H]5CC[C@]43C)[C@@H]12`, the growth in the assay with T-47D breast is 20.8%; with BT-549 breast, 65%; in the assay with MDA-MB-435 melanoma it was 61%; in the assay with SW-620 colon, 38.4%; in the assay on MCF7 breast it was 0.255% (active); with HCT-116 colon it was 6.75% (active). Besides, the growth with HCC-2998 colon is 19.9%; in the assay with KM12 colon it was 54.2%.
Consider `Cc1cc(C)cc(NC2=C(Cl)C(=O)c3nc(C)ccc3C2=O)c1`, for which the growth in the assay on T-47D breast was -20% (active); in the assay with BT-549 breast, 66.6%; in the assay with MDA-MB-435 melanoma, -78.8% (active); in the assay on SW-620 colon, -6.15% (active); in the assay on MCF7 breast, -44.4% (active); in the assay on HCT-116 colon, 9.38% (active). Besides, the growth with HCC-2998 colon was 77.6%; in the assay with KM12 colon it was 76.8%.
In the case of `N#Cc1c(-c2ccc(F)cc2)cc(-c2c[nH]c3ccccc23)nc1-c1c[nH]c2ccccc12`, the growth was 89.9% with T-47D breast; 109% in the assay with BT-549 breast; 107% in the assay with MDA-MB-435 melanoma; 107% in the assay with SW-620 colon; 89.3% in the assay on MCF7 breast; 105% in the assay with HCT-116 colon. For the same compound, the growth was 109% in the assay with HCC-2998 colon and 101% with KM12 colon.
Consider `C=C(C)[C@@H]1CC[C@]2(C(=O)O)CC[C@]3(C)[C@H](CC[C@@H]4[C@@]5(C)C/C(=C/c6ccccn6)C(=O)C(C)(C)[C@@H]5CC[C@]43C)[C@@H]12`, for which the growth with T-47D breast is 19%; with BT-549 breast, 45.8%; in the assay with MDA-MB-435 melanoma, 36.6%; in the assay on SW-620 colon, 27.9%; with MCF7 breast, 18.7%; with HCT-116 colon, 13.5%. Besides, the growth in the assay on HCC-2998 colon is 31.3%; with KM12 colon it was 30.6%.
With `CC1=C(C)C(=O)C(Nc2ccc(C)c(C)c2)=C(Br)C1=O`, the growth was 41.6% with T-47D breast; 100% in the assay with BT-549 breast; 103% in the assay with MDA-MB-435 melanoma; 103% with SW-620 colon; 64.2% in the assay with MCF7 breast; 34.7% with HCT-116 colon. In addition, the growth is 96.4% with HCC-2998 colon and 99.8% with KM12 colon.
With `COc1ccc(C(=O)c2c(N)c(C#N)cn2-c2ccc(Cl)cc2Cl)cc1`, the growth in the assay on T-47D breast is 92.9%; in the assay with BT-549 breast, 111%; in the assay on MDA-MB-435 melanoma, 97.4%; in the assay with SW-620 colon, 98.3%; with MCF7 breast, 99.4%; in the assay on HCT-116 colon, 97.7%. Also, the growth with HCC-2998 colon is 103%; in the assay with KM12 colon, 102%.
Regarding `CN1CCN(c2ccc(Nc3nc(NCCCNS(=O)(=O)c4ccccc4)c4sccc4n3)cc2)CC1`, the growth was 36.8% with T-47D breast; 62.1% with BT-549 breast; 50.6% with MDA-MB-435 melanoma; 52.5% in the assay with SW-620 colon; 35.5% in the assay on MCF7 breast; 16.7% in the assay on HCT-116 colon. Also, the growth in the assay on HCC-2998 colon is 60.4%; with KM12 colon, 73.3%.
On to `C/C(CC1(O)C(=O)Nc2ccccc21)=N\O` (configuration not stated), for which the growth with T-47D breast was 83.7%; in the assay on BT-549 breast it was 101%; with MDA-MB-435 melanoma it was 104%; in the assay on SW-620 colon, 94.5%; in the assay with MCF7 breast, 95.2%; with HCT-116 colon, 98.1%. The growth in the assay with HCC-2998 colon was 111%; with KM12 colon, 101%.
On to `C=CCSC1=NC2C(N(CC)C(=O)N2CC)N1/N=C/C=C/c1ccccc1OC` (configuration not stated), for which the growth in the assay with T-47D breast was 68.9%; in the assay with BT-549 breast, 79.8%; with MDA-MB-435 melanoma, 2.79% (active); with SW-620 colon it was 69.7%; in the assay with MCF7 breast, 42.5%; in the assay with HCT-116 colon, 73.7%. The growth with HCC-2998 colon was 97.8%; in the assay on KM12 colon, 57.8%.
On to `Cc1cccc(N2CCN(C3=C(Cl)C(=O)c4ncccc4C3=O)CC2)c1`, for which the growth in the assay with T-47D breast was -39.5% (active); in the assay with BT-549 breast, 97.9%; in the assay with MDA-MB-435 melanoma, 11.8%; with SW-620 colon, 11%; with MCF7 breast it was 5.92% (active); in the assay with HCT-116 colon, -16.3% (active). Also, the growth in the assay with HCC-2998 colon was 107%; with KM12 colon it was 92.2%.
With `COc1ccc(CC(C)=C(c2ccc(OCCN3CCCC3)cc2)c2ccc(OCCN3CCCC3)cc2)cc1`, the growth with T-47D breast was -49.9% (active); with BT-549 breast it was -69.5% (active); with MDA-MB-435 melanoma, -76.4% (active); with SW-620 colon, -53% (active); with MCF7 breast it was -80% (active); with HCT-116 colon it was -17.6% (active). The growth in the assay on HCC-2998 colon was -80.3% (active); with KM12 colon, -95.3% (active).
With `C#C[C@]1(O)CC[C@H]2[C@@H]3CC=C4c5sc(Nc6cc(Cl)ccc6OC)nc5CC[C@]4(C)[C@H]3CC[C@@]21C`, the growth with T-47D breast was 31.2%; with BT-549 breast it was 3.68% (active); in the assay with MDA-MB-435 melanoma it was -0.171% (active); with SW-620 colon it was -20.7% (active); in the assay with MCF7 breast, -15.1% (active); with HCT-116 colon, 7.63% (active). Moreover, the values for the growth in the assay with HCC-2998 colon and with KM12 colon were 54.3% and 31.9%, respectively.
For the compound `CCOC(=O)c1cccc(NC2=C(Cl)C(=O)c3nc(C)ccc3C2=O)c1`, the growth with T-47D breast is 56.4%; in the assay on BT-549 breast, 121%; with MDA-MB-435 melanoma, 108%; with SW-620 colon, 84.3%; in the assay on MCF7 breast, 76%; with HCT-116 colon, 76.7%. Besides, the growth in the assay with HCC-2998 colon was 122%; in the assay on KM12 colon, 105%.

These data come from PubChem BioAssay (NCI).
